# Experimental data: PubChem BioAssay AID540253 (National Center for Advancing Translational Sciences (NCATS), 2011)
# Out of some 340,000 compounds screened, about 240 (0.071%) were called active. The sample holds actives, similar compounds and a random draw of the others, so the mix is not that of the screen. A number with no mark means an inactive call. Calls follow the shape of the full dose curve.
# Target: Snurportin-1 (Homo sapiens) + GTP-binding nuclear protein Ran (Homo sapiens) + Importin subunit beta-1 (Homo sapiens) (UniProt O95149+P62826+Q14974)
# Assay: qHTS Assay for Inhibitors of RanGTP induced Rango (Ran-regulated importin-beta cargo) - Importin beta complex dissociation; also: nearly all actives have a fitted effect of over 45% in size; as to activity change, negative = inhibition: % of control where 0% means no effect
# Details: Biochemical FRET Rango-importin beta; series mostly up to 46.1 µM; activity change, negative = inhibition: at the top concentration
# From the text: NIH Molecular Libraries Probe Production Centers Network [MLPCN] NIH Chemical Genomics Center [NCGC] MLPCN Grant: R03 MH090808-01A1 Assay Submitter (PI): Petr Kalab NCGC Assay Overview: The small GTPase Ran regulates transport of macromolecules between the nucleus and the cytoplasm (nuclear transport) and has important functions in mitotic spindle assembly, nuclear envelope (NE) formation and nuclear pore complex (NPC) assembly. RanGTP gradient is thought to promote spindle assembly by providing a spatial clue to microtubule nucleation and Aurora A activation. Because the localized release and binding of importin alpha cargos relays this spatial clue to SAFs, inhibitors of the Rango - importin beta complex can then be used in further understanding their role in cell cycle specifically in mitosis progression. […] Activation of Aurora A has been linked to different types of cancer and a number of Aurora kinase inhibitors are being developed as potential canter therapeutics; therefore, identified inhibitors of this complex could be developed into potential anti-mitotic probes for cancer treatment. Purified recombinant proteins Rango - importin beta and RanGTP-RCC1 stock premixes were provided by the assay submitter. The assay used a fluorescence resonance energy transfer (FRET) Rango biosensor that contains the IBB of human snurportin 1 flanked by yellow fluorescent protein (EYFP) at the amino terminus and cerulean CFP10 at the carboxy terminus. […] RanGTP binding to the complex (in the presence of RCC1) releases the Rango from the complex. The flexibility of the IBB in the freed Rango allows the donor - acceptor fluorophores to interact, resulting in a high FRET signal. Inhibitors will therefore be identified based on the ability to interfere with the FRET signal increase. DMSO treated and no RanGTP-RCC1 (buffer only) wells were used as negative and positive controls respectively. FRET readings were obtained at two time points. FRET reading prior to importin beta addition (pre-read) were used flag potential compound interference; FRET reading after importin beta addition (post-read) were used to identify inhibitors.
# NCGC Assay Protocol Summary: Two and a half uL/well of Rango- importin beta premix solution (0.1 uM Rango, 0.25 uM importin beta, 1x PBS, 1mM DTT, 0.02% Tween-20, 0.1% BSA final concentrations) was dispensed into 1536-well assay plates (Greiner, solid black medium-binding plates) with Aurora Discovery BioRAPTR Flying Reagent Dispenser (FRD; Beckton-Dickenson). Compound solution (23 nL) was transferred to the assay plate using Kalypsys pin tool equipped with a 1536-pin tool and incubated at room temperature for 5 min followed by a FRET pre-read using the PerkinElmer Envision plate reader. Two and a half uL/well of RanGTP-RCC1 premix solution (0.6 uM Ran, 2mM GTP, 0.2 uM RCC1, 1x PBS, 1mM DTT, 0.02% Tween-20, 0.1% BSA final concentrations) were then added and incubated at room temperature giving a final reaction volume of 5uL. After 45min FRET post-read was obtained via the Envision plate reader using the same optics and settings as the pre-read (CFP/YFP optimized dual optical module D450/D505; excitation mirror CFP 430/24 nm; and emission filters CFP 486/10 nm and YFP 530/10 nm).
# Potency is read from the fitted curve at half-maximal effect.
SMILES,"activity change, negative = inhibition [%]",Potency
CCC(=O)N1CCc2cc(Br)c(S(=O)(=O)NCCN3CCCCC3CC)cc21 (stereo not given),-5.08,
O=c1[nH]c(=S)[nH]c(O)c1/C=C1\C=Nc2ccccc21,-10,
CCNC(=S)NCC,5.2,
Cc1cc(NC(=O)C(C)SCC(=O)Nc2cccc(S(=O)(=O)N3CCCCCC3)c2)no1 (stereo not given),-9.26,
Cn1c(N)cc(=O)n(C)c1=S,7.4,
O=C(OCCOc1ccccc1Cl)c1cc(S(=O)(=O)N2CCCCC2)ccc1N1CCOCC1,-8.97,
O=C(Cc1ccc(Cl)cc1)c1ccccc1,-16.1,
COc1ccc(CC(=O)NC(C)c2ccc(Cl)c(Cl)c2)cc1S(=O)(=O)N1CCOCC1 (stereo not given),-14.4,
Nc1ccc2[nH]c(=S)sc2c1,6.09,
Cc1cccc(C2c3c(n(C)c(=O)n(C)c3=O)N=C3c4ccccc4C(=O)C32)c1 (stereo not given),15.3,
O=C(c1cccc(S(=O)(=O)N2CCCCCC2)c1)N1CCN(Cc2ccccc2)CC1,0.329,
O=C1c2ccccc2C(=O)C1C(=O)C1CC1,0.674,
COC(=O)C1=C(C)N(c2ccc(Br)cc2)C(=O)/C1=C\c1ccco1,-5.05,
CC(C)OC(=O)c1ccc(NCc2cc(O)ccc2O)cc1Cl,-14.8,
Cc1nc2ccccc2nc(=O)c1NNc1ccc([N+](=O)[O-])cc1,,14.6 µM [inconclusive] (active)
Cc1ccc(S(=O)(=O)n2oc(=O)c(C3CCCCC3)c2N)cc1,-10.6,
CC(C=Cc1ccccc1)=NNS(=O)(=O)c1ccc([N+](=O)[O-])cc1,-2.55,
O=C(NN=Cc1ccccc1)c1ccccc1,-1.55,
NN=C(NN=Cc1ccccc1)c1ccccc1,-0.281,
C(#CCN1CCOCC1)CCCN1CCOCC1,-7.44,
COc1cccc(/C=N/Nc2ccc(S(=O)(=O)Nc3ccccc3C(=O)O)cc2[N+](=O)[O-])c1O,27.9,
Cn1c(-c2ccc(C(=O)c3ccccc3)s2)nc2ccccc21,,8.2 µM [inconclusive] (active)
CC(C)(C)C(=O)Nc1cccc(-c2ccc[nH]2)n1,-8.04,
CCN1C[C@@H]2[C@@H]3C(=O)N(C)C(=O)[C@@H]3[C@](C)(C1=O)N2C(=O)c1ccccc1,-9.87,
O=C(NN=Cc1ccc([N+](=O)[O-])cc1)C1CC1,0.979,
O=C1C2C3C=CC(C3)C2C(=O)N1c1ncc([N+](=O)[O-])s1 (stereo not given),2.52,
CC(NC(=O)c1ccccc1)C(=O)Nc1ccccc1 (stereo not given),2.79,
COC1=CC(=O)OC(c2ccc(OC)cc2)C1 (stereo not given),-26.4,

SMILES,"activity change, negative = inhibition [%]",Potency
CCC1(C)COC(c2ccc(OC)c(OC)c2)OC1 (stereo not given),1.83,
Cc1nc(N)nc(Cl)c1CCC1OCCO1,18.9,
C/C(=N\Nc1ccc(Cl)nn1)c1ccccc1O,-0.572,
COCCNc1ncnc2c1nc1n2CCCC1,11.7,
O=C(CCC(=O)N1CCN(S(=O)(=O)c2ccc(Cl)cc2)CC1)NCc1cccc(C(F)(F)F)c1,-1.43,
Cc1cccc(NS(=O)(=O)c2ccc([N+](=O)[O-])cc2)n1,-2.17,
OCCN1CCN(CCO)C1=S,-2.38,
COc1ccc(NC(=O)/C(N=Nc2cccc(S(=O)(=O)Nc3ccc(SC(F)F)cc3)c2)=C(\C)O)cc1,-19.4,
C#CCOCCOCCOCCNc1nc(N2CCOCC2)nc(N2CCN(C(=O)[C@H](Cc3ccc(O)cc3)n3cc(CCO)nn3)CC2)n1,12.8,
CC(C)c1cc(N=O)cc(C(C)C)c1O,16.3,
CC(=O)OC1CCC2C3CCC4=C(CC(F)C(=O)C4)C3CCC12C (stereo not given),-8.28,
O=C1OC(Cc2ccccc2)C(c2ccccc2)C1=O (stereo not given),2.72,
CC(=O)Oc1ccc2c(C)c(CC(C)O)c(=O)oc2c1 (stereo not given),,9.2 µM [inconclusive] (active)
Cn1c(NC(=O)c2ccccc2)nc2ccccc21,0.409,
O=C(Cc1ccc([N+](=O)[O-])cc1)NCCc1ccc2c(c1)OCO2,12.1,
COc1ccccc1N(CC(=O)Nc1c(C)n(C)n(-c2ccccc2)c1=O)S(=O)(=O)c1ccccc1,15.2,
O=[N+]([O-])c1ccc(NS(=O)(=O)c2ccccc2)c(Cl)c1,-8.5,
O=C(O)c1ccccc1/C=N/Nc1ccc(S(=O)(=O)Nc2ccc(Cl)cc2)cc1[N+](=O)[O-],-1.28,
CC(=O)c1cccc(-c2ccc(CN3C(CC(C)C)C(=O)N(Cc4cn(CC5CCCCC5)nn4)CCS3(=O)=O)cc2)c1 (stereo not given),5.63,
CN(CCc1ccccc1)C(=O)c1cccc(NC(=O)Cc2cccc(NC(=O)C3CCCN(C(=O)CCc4ccccc4)C3)c2)c1 (stereo not given),-6.42,
Cc1nc(N)sc1-c1ccccc1,12.3,
CCOc1ccc(S(=O)(=O)N2CCN(C(=O)c3oc4ccccc4c3C)CC2)cc1,21,
CC(C)(C)c1nnc2sc(SCC(O)=C(C#N)c3nc4ccccc4[nH]3)nn2c1=O,-17.3,
O=C(CC1Sc2ccccc2NC1=O)NNc1ccc(Cl)c(Cl)c1 (stereo not given),-9.85,
Cn1cc(C2OC(=O)c3ccccc32)c2ccccc21 (stereo not given),-1.39,
O=c1[nH]c2c(c(=O)n1-c1ccccc1)CCO2,28.5,
NC(CSC1(c2ccccc2)c2ccccc2-c2ccccc21)C(=O)O (stereo not given),2.22,
